# Results from PubChem BioAssay (Tox21).
# Values without a mark were called inactive. A call without a number means that no potency is given here. Active and inactive are the calls of the source. Calls follow the shape of the full dose curve.
# Experiment: qHTS assay to identify small molecule agonists of the sonic hedgehog signaling (Shh) pathway (AID 1259368); also: nearly all actives have a fitted effect of over 15% in size;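 as to activity change: NIH/3T3-derived 3T3Gli1-Luc cells carrying a stable Gli1-driven firefly luciferase reporter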
# Conditions: NIH/3T3 Gli1-Luc reporter, luciferase, 24 h; series mostly up to 92.4 µM
# Excerpt: National Center for Advancing Translational Sciences [NCATS]
# NIH Chemical Genomics Center [NCGC]
# U.S. Environmental Protection Agency [EPA]
# National Institutes of Environmental Health Sciences [NIEHS]
# National Toxicology Program [NTP]
# The sonic hedgehog (Shh) pathway is essential for normal embryonic development. Dysregulation of the Shh pathway can cause severe developmental defects in organs. Therefore chemicals that interfere with the pathway are potential developmental toxicants. A cell line designated 3T3Gli1-Luc (DMB/OARSA/CFSAN/FDA, Laurel, MD), a NIH/3T3 derived clone containing stably integrated Gli1-Luc reporter is used to detect chemical interference of the Shh pathway, by changes in the expression of the firefly Luc gene under the control of the Gli1 transcriptional response element. This cell line was used to screen Tox21 libraries for identifying and prioritizing the potential developmental toxicants that interfere Shh pathway.
# 3T3 Gli1-Luc cells were dispensed at 2,000 per well in 5uL of culture medium into white solid bottom 1536-well plates (Greiner Bio-One, Monroe, NC) using a Multidrop Combi (Thermo Scientific, Waltham, MA) dispenser. The assay plates were incubated at 37 C and 5% CO2 for 4hr, and then 23nL of compounds dissolved in DMSO and positive control were transferred using a Pintool station (Wako, San Diego, CA). The assay plates were incubated at 37C and 5% CO2 for 24hr. For luciferase read, 4uL of Amplite Luciferase reporter gene assay reagent (AAT Bioquest, Inc. Sunnyvale, CA) was added to each well of the assay plates using Flying Reagent Dispenser (FRD, Aurora Discovery, San Diego, CA) and incubated at room temperature for 30min. The luminescence signal was measured using a ViewLux plate reader (Perkin Elmer, Shelton, CT).
# Potency is read from the fitted curve at half-maximal effect.
Structure (SMILES),Potency,activity change
CCN(O)CC,inactive,
CCN(CC)C(=O)N(CC)CC,inactive,
CCCCCCCCCC#N,inactive,
COc1ccc(S(=O)(=O)Nc2nnc(CC(C)C)s2)cc1,inactive,
CCOc1ccc(NC(N)=O)cc1,inactive,
CC(C)O,inactive,
COc1cc(N)c(Cl)cc1C(=O)NC1CCN(Cc2ccccc2)CC1,inactive,
CCCCCCCCCC/C=C/C#N,inactive,
CC(C)(CO)[C@@H](O)C(=O)NCCC(=O)O,inactive,
COC(=O)N[C@H](C(=O)N[C@@H](Cc1ccccc1)[C@@H](O)CN(Cc1ccc(-c2ccccn2)cc1)NC(=O)[C@@H](NC(=O)OC)C(C)(C)C)C(C)(C)C,inactive,
O=c1[nH]c(=O)n([C@H]2C[C@H](O)[C@@H](CO)O2)cc1C(F)(F)F,inactive,
O=C1N(c2ccccc2)c2ccccc2C1(Cc1ccncc1)Cc1ccncc1,inactive,
CCCC1CCC(=O)O1 (stereo not given),inactive,
Cc1cc(NS(=O)(=O)c2ccc(N)cc2)nc(C)n1,inactive,
CCN(CC)CCOc1ccc(Cc2ccccc2)cc1,inactive,
CCCNC(C)(C)COC(=O)c1ccccc1,inactive,
COc1cc2c(cc1N)oc1ccccc12,inactive,
CC/C=C\CCOC(=O)CCCCC,inactive,
CC(C)C(=O)OCC(C)(C)C(O)C(C)C (stereo not given),inactive,
CC1(C)O[C@@H]2C[C@H]3[C@@H]4CCC5=CC(=O)CC[C@]5(C)[C@@]4(F)[C@@H](O)C[C@]3(C)[C@]2(C(=O)CCl)O1,13.3 µM (active),

Structure (SMILES),Potency,activity change
CCc1nnc(NS(=O)(=O)c2ccc(N)cc2)s1,inactive,
CCOC(=O)c1ccccc1O,inactive,
COC(=O)C(C)O (stereo not given),inactive,
CCOc1ccccc1N,inactive,
Cc1ccc([N+](=O)[O-])cc1Cl,inactive,
CCCCC1CCC(=O)O1 (stereo not given),inactive,
CCCCNCCCC,inactive,
CC(C)(C)c1ccc(OC(=O)c2ccccc2O)cc1,inactive,
CCOC(=O)C1CC(=O)C(=C(O)C2CC2)C(=O)C1 (stereo not given),inactive,
CC(=O)OC(C)OC(C)=O,inactive,
O=C(CC(=O)C(F)(F)F)c1ccccc1,inactive,
O=C(O)[C@@H]1CSCN1,inactive,
CCCCN1C[C@H](O)[C@@H](O)[C@H](O)[C@H]1CO,inactive,
CC(C)(C)C1CCCCC1=O (stereo not given),inactive,
FC(F)(F)c1ccccc1,inactive,
ICCc1ccccc1,inactive,
CN1CCN(C2=Nc3cc(F)ccc3Cc3ccccc32)CC1,inactive,
O=c1oc2c(O)c(O)cc3c(=O)oc4c(O)c(O)cc1c4c23,,"-1.7% [at 18.9 µM, active compounds read high]"
OC[C@H]1O[C@@H](O[C@H]2[C@H](O)[C@@H](O)[C@H](O)O[C@@H]2CO)[C@H](O)[C@@H](O)[C@H]1O,inactive,
CCOc1ccc(NS(=O)(=O)c2ccc(N)cc2)nn1,inactive,
